The results in this text go back to PubChem BioAssay.

Sequence of Albumin (Bos taurus) (P02769 whole entry, looked up): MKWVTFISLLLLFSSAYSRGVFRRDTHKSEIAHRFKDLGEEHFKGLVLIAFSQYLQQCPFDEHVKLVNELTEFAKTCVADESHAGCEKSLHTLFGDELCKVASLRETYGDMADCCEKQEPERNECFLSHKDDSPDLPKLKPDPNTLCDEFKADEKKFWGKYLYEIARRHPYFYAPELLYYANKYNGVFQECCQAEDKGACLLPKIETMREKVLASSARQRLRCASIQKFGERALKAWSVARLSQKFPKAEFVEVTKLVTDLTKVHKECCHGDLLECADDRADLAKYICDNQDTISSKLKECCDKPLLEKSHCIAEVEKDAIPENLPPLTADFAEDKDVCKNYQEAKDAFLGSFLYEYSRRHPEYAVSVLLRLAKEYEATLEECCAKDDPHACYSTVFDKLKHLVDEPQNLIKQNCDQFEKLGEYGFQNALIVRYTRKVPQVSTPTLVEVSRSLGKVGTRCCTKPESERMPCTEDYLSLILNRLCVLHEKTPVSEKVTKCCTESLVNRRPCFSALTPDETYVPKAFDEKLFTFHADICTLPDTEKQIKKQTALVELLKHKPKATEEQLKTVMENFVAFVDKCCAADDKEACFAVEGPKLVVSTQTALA

This assay concerns the target Albumin (Bos taurus) (UniProt P02769). Description: bovine serum albumin binders on microarray, profiling panel, artefact control for SMM control protein annotation, biochemical, small-molecule microarray, Alexa647 label, 635/667 nm fluorescence (AID 1118).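 Note: score merges 667 nm emission intensity and signal-to-noise per printed compound spot.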 To be noted: BSA-A647 binding, fluorescence 635 nm, higher = more signal.
As for `[N-]=[N+]=Nc1ccccc1[C@H]1OC(c2ccc(OCCCO)cc2)=N[C@@]1(CCS(=O)(=O)c1ccccc1)C(=O)N1CCCCC1`, the composite z-score was found to be 0.949.

`CN(C)CCCNC(=O)[C@@H]1c2ccccc2C(=O)N(CC23CC4CC(CC(C4)C2)C3)[C@H]1c1ccc(CO)cc1` returned a composite z-score of 0.821.

`COC(=O)[C@]1(CCS(=O)(=O)c2ccccc2)N=C(c2ccc(OCCCO)cc2)O[C@@H]1c1ccccc1CN=[N+]=[N-]`: the composite z-score was -0.453.

Consider `O=C(NC1CC1)[C@@H]1c2ccccc2C(=O)N(Cc2ccccc2)[C@H]1c1ccc(CO)cc1`, for which the composite z-score was determined as 0.0082.

Take `COC(=O)C1(Cc2ccccc2)C=C2C(=C(c3ccccc3)C(=O)C2C)CN1` (stereo unspecified): the composite z-score came to 0.544.

The compound `NC(N)=NCc1cn(CCc2c[nH]c3ccccc23)nn1` registered a composite z-score of 0.566.

As to `CC(=O)n1cc(C(O)C2C=CC3C(=O)N(c4ccccc4)C(=O)C3N2Nc2ccccc2)c2ccccc21` (stereo unspecified), the composite z-score was 0.408.

`CC(C)C(O)C1C=CC2C(=O)N(C)C(=O)C2N1N(c1ccccc1)c1ccccc1` (stereo unspecified): the composite z-score was 0.736.

`C=C(CCCC)/C(=C/C[C@@H](OC(C)=O)c1ccc(CO)o1)c1cc(C(=O)OC)ccc1OC` showed a composite z-score of 0.557.

The compound `COCCOC(=O)N1C(=O)[C@@]2(c3cc(C#Cc4ccc(OC)cc4)ccc31)[C@H](C(=O)N1CCCCCCC1)[C@H]1C(=O)O[C@H](c3ccccc3)[C@H](c3ccccc3)N1[C@@H]2c1ccc(O)cc1` had a composite z-score of -0.617.

On to `C#CCNC(=O)[C@H](Cc1ccccc1)NC(=O)[C@@H](N=[N+]=[N-])C(C)C`, for which the composite z-score amounted to 0.51.

The compound `COc1c(C)cc(-c2cc3c(c(-c4ccccc4)n2)[Si](C(C)C)(C(C)C)OC3)cc1C` registered a composite z-score of 0.247.

The compound `CN(C)CCCCNC(=O)[C@H]1C[C@H]2C(=O)N[C@@H](CCCCN(C)C)C(=O)N2[C@H]1c1cccc(OCCO)c1` showed a composite z-score of 0.418.

For the compound `COC(=O)C1(Cc2ccccc2)C=C2C(=C(C(C)C)C(=O)C2C)CN1` (stereo unspecified), the composite z-score amounted to 0.628.

`[N-]=[N+]=NCc1ccccc1C[C@@]1(C(N)=O)N=C(c2ccc(OCCCO)cc2)O[C@@H]1c1ccccc1CN=[N+]=[N-]`: the composite z-score was 0.757.

Turning to `C=CCNC(=O)[C@@H]1[C@H]2C(=O)O[C@H](c3ccccc3)[C@H](c3ccccc3)N2[C@H](c2ccccc2OCCO)[C@@]12C(=O)N(C(=O)OCCOC)c1ccc(C#CC3=CCCCC3)cc12`, the composite z-score turned out to be 0.706.

The compound `[N-]=[N+]=NCc1ccccc1C[C@@]1(C(=O)NCCN2CCOCC2)N=C(c2ccc(OCCCO)cc2)O[C@@H]1c1ccccc1N=[N+]=[N-]` returned a composite z-score of 0.678.

In turn, `O=C1OCC=C[C@H]2OC34C=CCN(c5ccc(Cl)cc5)C(=O)[C@H]3N(CCCCCO)C(=O)[C@@H]4[C@@H]12` (stereo partly specified) had a composite z-score of 0.387.

Regarding `CN(C)C(=O)[C@]1(CCC(=O)OC(C)(C)C)N=C(c2ccc(OCCCO)cc2)O[C@@H]1c1ccccc1`, the composite z-score was 0.383.

The compound `CCCNC(=O)[C@@]1(c2ccc([N+](=O)[O-])cc2)CC(=O)N(C2CCCCC2)[C@@H]1c1ccc(CO)cc1I` yielded a composite z-score of 0.529.

With `COC(=O)C[C@H]1O[C@]2(C(=O)N(C)c3ccccc32)[C@@H](C)[C@@H]1[Si](C)(C)c1ccc(C)cc1`, the composite z-score amounted to 0.683.

For the compound `COCCOC(=O)N1C(=O)[C@@]2(c3cc(C#CC4(O)CCCCCC4)ccc31)[C@H](c1ccccc1OCCO)N1[C@H](c3ccccc3)[C@H](c3ccccc3)OC(=O)[C@H]1[C@@H]2C(N)=O`, the composite z-score is -0.205.

`CO[C@H]1O[C@H](CO)[C@@H](OC(=O)c2ccc(Br)cc2)[C@@H]2OC(=O)[C@@H](Cc3ccc4ccccc4c3)C/C=C/C[C@H](Cc3ccc4ccccc4c3)C(=O)O[C@@H]12` registered a composite z-score of 0.934.

Consider `COCCCNC(=O)[C@]1(Cc2ccccc2N=[N+]=[N-])N=C(c2ccc(OCCCO)cc2)O[C@@H]1c1ccccc1N=[N+]=[N-]`, for which the composite z-score amounted to 0.99.

`C=CCOC(=O)[C@H]1[C@@H]2C(=O)O[C@@H](c3ccccc3)[C@@H](c3ccccc3)N2[C@@H](c2ccc(OCCOC(=O)[C@H]3C[C@H]4C(=O)N[C@@H](CCCC[N+](C)(C)C)C(=O)N4[C@H]3c3cccc(OCCO)c3)cc2)[C@]12C(=O)Nc1ccc(I)cc12` yielded a composite z-score of -0.0737.

Take `COc1ccc(NN2C(C(O)c3ccco3)C=CC3C(=O)N(C4CCCCC4)C(=O)C32)cc1` (stereo unspecified): the composite z-score is 0.749.

In the case of `O=C1NC(=O)C2C1C=CC(C(O)c1ccc(Br)cc1)N2Nc1ccccn1` (stereo unspecified), the composite z-score turned out to be 0.849.

Compound `C[C@]1(C(=O)O)c2ccccc2C(=O)N(Cc2ccccc2)[C@H]1c1ccc(CO)cc1` yielded a composite z-score of -0.408.

In turn, `COCCOC(=O)N1C(=O)[C@@]2(c3cc(C#CC4(O)CCCCCC4)ccc31)[C@H](C(N)=O)[C@H]1C(=O)O[C@H](c3ccccc3)[C@H](c3ccccc3)N1[C@@H]2c1ccc(O)cc1` registered a composite z-score of 0.21.

Consider `CCN(CC)c1ccc(N2CC=CC34O[C@@H]5/C=C\CCC(C)OC(=O)C5[C@H]3C(=O)N(CCO)[C@@H]4C2=O)cc1` (stereo partly specified), for which the composite z-score is -0.694.

Regarding `CCOC(=O)C[C@H]1[C@H](OC(=O)c2ccccc2-c2ccccc2)[C@@H](NC(=O)CC(C)C)c2cc(OCCCO)ccc2N1C(=O)c1ccc2ccccc2n1`, the composite z-score turned out to be 0.641.

The compound `O=C1O[C@@H](c2ccccc2)[C@@H](c2ccccc2)N2[C@@H](c3ccccc3OCCO)[C@]3(C(=O)Nc4ccc(C#CC5=CCCCC5)cc43)[C@@H](C(=O)NC[C@H](O)c3ccccc3)[C@H]12` yielded a composite z-score of 0.402.

With `C=CCOC(=O)[C@@H]1[C@H]2C(=O)O[C@H](c3ccccc3)[C@H](c3ccccc3)N2[C@H](c2ccc(OCCOC(=O)[C@H]3C[C@H]4C(=O)N[C@@H](CC(C)C)C(=O)N4[C@H]3c3ccc(O)cc3)cc2)[C@@]12C(=O)Nc1ccc(I)cc12`, the composite z-score was -1.13.

`NCCCCCCNC(=O)[C@H]1C[C@H]2C(=O)N[C@@H](Cc3ccccc3)C(=O)N2[C@H]1c1ccc(O)cc1` displayed a composite z-score of 0.855.

Take `O=C1OCC=C[C@H]2OC34C=CCN(Cn5nnc6ccccc65)C(=O)[C@H]3N(CCCCCCO)C(=O)[C@@H]4[C@@H]12` (stereo partly specified): the composite z-score is -1.02.

`COc1ccc([Si](C)(C)[C@H]2[C@H](CCn3cc([C@H](O)c4ccccc4)nn3)O[C@@]3(C(=O)N(Cc4ccc(N5CCC5=O)cc4)c4ccccc43)[C@@H]2C)cc1` had a composite z-score of 0.0383.
